Test results taken from the supplement of paper PMC6555819.

How the values were obtained:
Test in all cases: PBM binding z-score (relative to random genomic background probes); higher = stronger binding; sequences stand for … in GC…GCGATTGACAGCGTAGAATGAAGG
[1] = tested on: PPARg:RXRa DBDmut IVT, anti-RXR (DBD mutation: RXRa K156A/R161A, NR concentration 270 nM, RXRa partner concentration 90 nM)
How it was run: (§1)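 Binding buffer was PBS pH 7.4 with 2% milk, 0.02% Triton X-100, 1 mM DTT, 0.2 mg/mL BSA and 0.4 mg/ml salmon testes DNA. In it, ligand-free nuclear receptor dimers were incubated 1 h on custom Agilent 4×180K protein-binding microarrays carrying double-stranded probes. Antibodies against each partner (one per run) detected binding, and z-scores were calculated against random background probes after regression normalization of scanned fluorescence.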

[2] = tested on: PPARg:RXRa IVT, anti-PPARg (NR concentration 270 nM, RXRa partner concentration 90 nM)
How it was run: as §1

[3] = tested on: PPARg DBDmut:RXRa IVT, anti-PPARg (DBD mutation: PPARg1 K132A/R137A, NR concentration 270 nM, RXRa partner concentration 90 nM)
How it was run: as §1

[4] = tested on: PPARg DBDmut IVT, anti-PPARg (DBD mutation: PPARg1 K132A/R137A, NR concentration 270 nM)
How it was run: as §1

[5] = tested on: PPARg homodimer (NR concentration 180 nM)
How it was run: as §1

[6] = tested on: PXR:RXRa (NR concentration 270 nM, RXRa partner concentration 90 nM)
How it was run: as §1

[7] = tested on: PXR homodimer (NR concentration 270 nM)
How it was run: as §1

[8] = tested on: RARa:RXR (NR concentration 270 nM, RXRa partner concentration 90 nM)
How it was run: as §1

[9] = tested on: RARa homodimer (NR concentration 270 nM)
How it was run: as §1

[10] = tested on: RARb:RXRa (NR concentration 270 nM, RXRa partner concentration 90 nM)
How it was run: as §1

[11] = tested on: RARb homodimer (NR concentration 270 nM)
How it was run: as §1

[12] = tested on: RARg:RXRa (NR concentration 270 nM, RXRa partner concentration 90 nM)
How it was run: as §1

[13] = tested on: RARg homodimer (NR concentration 270 nM)
How it was run: as §1

[14] = tested on: RXRa DBDmut IVT, anti-RXR (DBD mutation: RXRa K156A/R161A, NR concentration 90 nM)
How it was run: as §1

[15] = tested on: RXRa homodimer (NR concentration 180 nM)
How it was run: as §1

[16] = tested on: THRa:RXRa (NR concentration 90 nM, RXRa partner concentration 90 nM)
How it was run: as §1

[17] = tested on: THRa homodimer (NR concentration 90 nM)
How it was run: as §1

[18] = tested on: VDR homodimer (NR concentration 270 nM)
How it was run: as §1

Sequence | PBM binding z-score [1] | PBM binding z-score [2] | PBM binding z-score [3] | PBM binding z-score [4] | PBM binding z-score [5] | PBM binding z-score [6] | PBM binding z-score [7] | PBM binding z-score [8] | PBM binding z-score [9] | PBM binding z-score [10] | PBM binding z-score [11] | PBM binding z-score [12] | PBM binding z-score [13] | PBM binding z-score [14] | PBM binding z-score [15] | PBM binding z-score [16] | PBM binding z-score [17] | PBM binding z-score [18]
ATCTCTAAGTAAAGTTCAGTGAAAGATCGATAGA | 0.19 | 0.648 | 1.26 | 1.06 | 1.44 | 2.03 | 1.8 | 1.34 | 1.77 | 2.63 | 2.32 | 1.98 | 2.42 | 1.71 | 1.26 | 0.85 | -0.131 | 2.32
CGTCCAAGTTCAATGCTAGGTCAGTGAAAGCATT | 0.331 | 0.878 | 0.0119 | 0.59 | 2.95 | 4.21 | 4.73 | 3.6 | 1.33 | 3.79 | 3.86 | 5.74 | 4.36 | 4.53 | 2.5 | 3.53 | 1.21 | 4.43
TAGACTAGGTCATTGGGCCAGTATAGTACGCATC | 5.72 | 6.51 | 1.28 | 0.786 | 1.15 | 1.2 | 0.294 | 1.65 | 0.657 | 3.45 | 2.75 | 3.47 | 4.19 | 0.824 | 2.44 | 2.45 | 0.646 | 1.26
CCTTACGGGTCACGAGGTTATACCACGACGAGCG | 4.05 | 5.31 | 1.4 | 2.59 | 3.29 | 4.71 | 0.172 | 6.09 | 0.951 | 4.45 | 3.83 | 6.22 | 5.35 | 1.77 | 7.21 | 3.84 | 1.13 | 2.24
TCATATAGGTAATACAGGTGAAAGCCGGCATCTA | 3.7 | 3.6 | 1.75 | 1.32 | 1.14 | 0.985 | 0.433 | 1.36 | 0.756 | 0.757 | 0.482 | 0.795 | 0.815 | 1.69 | 1.55 | 1.14 | 0.273 | 0.67
ATCGAAAGGTCGAGGGTGAGTATACCCACCCGAA | -0.26 | 1.94 | 0.623 | 0.934 | 0.976 | 2.41 | -0.393 | 3.41 | 0.53 | 4.09 | 2.59 | 4.14 | 4.24 | 0.471 | 4.59 | 1.94 | -0.00779 | 0.138
TCAAATAGGTAAAAGGTGAAAGTCGGTGTGGTAA | 4.66 | 4.53 | 0.779 | 0.749 | 2.29 | 1.91 | 0.411 | 3.31 | 1.82 | 2.27 | 2.05 | 1.86 | 1.07 | 2.15 | 3.26 | 1.77 | 0.3 | 0.497
CAAACTAGTTCAAGGTCAAAGTCGGTTTGTGCCA | 2.12 | 3.26 | 0.529 | -0.205 | 3.85 | 5.23 | 3.52 | 5.1 | 0.936 | 4.34 | 4.53 | 4.97 | 4.53 | 3.32 | 4.79 | 4.05 | 4.02 | 4.9
CCTTACGGGTCACGAGGTTATAGCCCGACGAGCG | 3.74 | 5.56 | 0.959 | 1.66 | 3.14 | 4.59 | -0.00848 | 6.27 | 0.153 | 4.74 | 4.11 | 6.07 | 5.36 | 1.81 | 6.74 | 3.65 | 1.07 | 2.03
AATACAGGGTCATCGTAGGCCGGAGTACGCACAG | 2.7 | 4.02 | 1.63 | 1.58 | 2.22 | 4.4 | 0.419 | 4.74 | 0.979 | 4.17 | 3.49 | 5.55 | 5.08 | 3.69 | 6.23 | 4.13 | 1.46 | 3.63
CCTAGGAGGACAACAGGAGGTCAGAGCTGCCAGA | 0.869 | 0.949 | -0.763 | -0.811 | 1.47 | 2.11 | 0.811 | 2.48 | 0.684 | 2.79 | 3.64 | 3.49 | 3.47 | 0.503 | 2.25 | 2.82 | 1.1 | 1.4
ATCTCTAGGTAAGACTCAGTTCAGTGACGAACGC | 2.2 | 1.36 | 0.803 | 0.863 | 0.854 | 1.11 | 2.01 | 0.642 | 1.18 | 0.528 | 0.735 | 0.464 | 0.443 | 0.676 | 0.364 | 0.824 | 0.878 | 1.74
GATACAGGGTCAAGGCCCGAGTACGCGTATTGAT | 2.09 | 3.66 | 0.597 | -0.396 | 1.27 | 3.48 | 0.163 | 4.6 | 0.3 | 4.31 | 3.19 | 5.42 | 5 | 2.42 | 5.69 | 3.47 | 0.807 | 2.35
GGAACCAGGGCAAAGTTGATAGCATCTGTCGACG | 4.31 | 4.92 | 0.131 | 1.82 | 1.1 | 0.754 | 0.639 | 0.798 | 0.36 | 2.22 | 1.67 | 1.34 | 1.41 | 1.03 | 1.12 | 1.18 | 0.549 | 0.747
CGAACGAGGGCATGAGGTGATAGCAAATGCCGAT | 3.25 | 3.37 | 0.644 | -0.341 | 0.574 | 0.422 | -0.352 | 1.16 | 0.0615 | 2.26 | 1.11 | 1.88 | 1.83 | 1.56 | 1.32 | 2.26 | 0.557 | 0.945
